{
  "source": "PubChem BioAssay (NCI)",
  "note": "The panel holds about 83,000 compounds, 20% with a hit somewhere; the sample as a whole holds those more often.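 In brief: 96-well plates, 48 h treatment, single concentration, percent growth endpoint.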 Calls of active or inactive are those of the source. The calls were made as follows: active = growth percent below 10; inactive = the rest.",
  "data": [
    {"test_system": "UO-31 renal", "experiment": "NCI-60 one-dose screen, 48 h (100 = growth as untreated, 0 = no growth, -100 = all killed)", "settings": "10 µM unless noted", "values": [
      {"smiles": "CNc1cc(C(=O)O)nc(NC)n1", "growth": "88.4% (inactive)"},
      {"smiles": "Brc1ccc2c(c1)CN(C1CCCCC1)CO2", "growth": "78.9% (inactive)"},
      {"smiles": "CCN=C1C=CC(=C(c2ccc(N(CC)CC)cc2)c2ccc(N(CC)CC)cc2)c2ccccc21", "growth": "-65.4% (active)"},
      {"smiles": "O=C(CSc1nc2ccc([N+](=O)[O-])cc2[nH]1)Nc1ccc(F)c(Cl)c1", "growth": "3.59% (active)"},
      {"smiles": "COc1ccc(-c2ccc(NNC(=O)c3ccc(F)cc3)nn2)cc1OC", "growth": "34.8% (inactive)"},
      {"smiles": "CCOC(CNC(=O)c1cccc([N+](=O)[O-])c1)OCC", "growth": "81.8% (inactive)"},
      {"smiles": "CN(C)C(=S)Sc1ccc([N+](=O)[O-])cc1[N+](=O)[O-]", "growth": "16.7% (inactive)"},
      {"smiles": "CCN(CC)CC(C)Nc1ccc(C)c2sc3ccccc3c(=O)c12", "note": "(stereo unspecified)", "growth": "19.5% (inactive)"},
      {"smiles": "CN(C)Cc1ccc[nH]1", "growth": "88.9% (inactive)"},
      {"smiles": "CNC(=O)c1cc(Oc2cccc3nc(NC(=O)Nc4cc(C(F)(F)F)cc(C(F)(F)F)c4)ccc23)ccn1", "growth": "11.7% (inactive)"},
      {"smiles": "CC1=CC[C@@H]2C(C)(C)[C@@H](O)CC[C@@]2(C)[C@@H]1COc1ccc2ccc(=O)oc2c1", "growth": "2.21% (active)"},
      {"smiles": "CC(=O)CC(=O)SC1=NCCS1", "growth": "98.9% (inactive)"},
      {"smiles": "CSc1cccc([N+](=O)[O-])c1", "growth": "95.7% (inactive)"},
      {"smiles": "O=C1/C(=C\\c2cccn2Cc2ccccc2)c2ccccc2N1c1c(Cl)cccc1Cl", "growth": "50.2% (inactive)"},
      {"smiles": "COc1ncnc2c(-c3ccccc3)cn(COCc3ccccc3)c12", "growth": "44.2% (inactive)"},
      {"smiles": "C=C(C)[C@@H]1CC[C@]2(C(=O)NCCCN)CC[C@]3(C)[C@H](CC[C@@H]4[C@@]5(C)CC[C@H](O)C(C)(C)[C@@H]5CC[C@]43C)[C@@H]12", "growth": "-34.3% [100 µM] (active)"}
    ]}
  ]
}
